Here are results for 9 molecules from PubChem BioAssay (NCATS).

Inconclusive results are not listed. Activity calls are given as the source filed them. Unless noted, calls follow the shape of the dose curve; as a rule, active = well fitted curve in either direction with a large enough effect (not every such curve was filed as active); inconclusive = small, poorly fitted or top-dose-only effect, or another doubt; inactive = flat fitted curve, though single readings scatter.

Experiment [1] relates to HIV-1 nucleocapsid protein NCp7 (binding to TG oligonucleotide). Nature of the experiment: HIV Nucleocapsid (AID 346; call rule not given here;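 also: potency is read from the fitted curve at half-maximal effect; potency is for inhibitors that block NC binding and lower polarization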). To be noted: HIV-1 NC / fluorescein-TGTGTGTG probe, fluorescence polarization. The method in brief:
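Inhibition of nucleocapsid binding to single-stranded 5'-TGTGTGTG probe (10 nM) was measured by fluorescence polarization after 1 hr at room temperature with 100 nM protein under high-salt, zinc-containing, reducing conditions.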

For experiment [2], the target named is Lysosomal acid glucosylceramidase (Homo sapiens) (UniProt P04062). Nature of the experiment: Glucocerebrosidase-p2 (AID 348; in the data active = potency below about 10 µM; also: potency is read from the fitted curve at half-maximal effect). The following applies: purified GBA, blue fluorogenic substrate, 40 min. The method, boiled down:
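Normal human glucocerebrosidase (0.2 nM) with blue fluorogenic substrate (80 uM final) in citrate/phosphate pH 5.9 with 10mM sodium taurocholate, 0.01% tween-20; 40 min RT, NaOH/glycine stop; fluorescence Ex 365/Em 440; AC50 from a titration from 0.6 nM upwards.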

Experiment [3] can be described thus: AP1 Signaling Pathway (AID 357). Also: % is scaled to controls: 0 for no effect and ±100 for the full control effect. The method in brief: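 ME-180 cells with beta-lactamase reporter under AP-1 response element, stimulated with EC50 EGF; compounds tested in titration series, 5 h at 37 °C. CCF4 substrate added 2.5 h at room temperature; 460/530 nm emission ratio gave %activity and AC50.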
Experiment [4] can be described thus: NFAT Signaling Pathway (AID 444).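 Also: carbachol stimulus at about its EC50 of 1 µM final; % is scaled to controls: 0 for no effect and ±100 for the full control effect.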 The following applies: Jurkat NFAT-bla M1, carbachol, beta-lactamase ratio, 5 h; at 7.69 µM (top of the series). The method in brief:
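Jurkat cells with NFAT-driven β-lactamase reporter and co-expressed M1 receptor, stimulated with carbachol (final 1 uM, ~EC50), compound titration, 5 h at 37 °C. CCF4 loaded 1 h at RT; 460/530 nm ratio gave %activity and AC50.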

Experiment [5] in a line: Stat Signaling Pathway (AID 446).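 Also: ME-180 cervical cancer cells given 40 pM IL-6 alongside compound; SIE-controlled beta-lactamase reporter measured as 460/530 nm FRET emission ratio; % is scaled to controls: 0 for no effect and ±100 for the full control effect.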 The method, boiled down:
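FRET read-out (405 nm excitation, 460/530 nm emission) of a beta-lactamase reporter under a STAT-inducible element in ME-180 cervical carcinoma cells. Cells with compound receive 40 pM IL-6 for 5 h. Values are normalised to AC90 stimulation and AC90 JAK-inhibitor controls.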

The target of experiment [6] is Glucocorticoid receptor (Homo sapiens) (UniProt P04150). Nature of the experiment: GR-EFC Redistribution (AID 451; calls by dose curve; also: potency is read from the fitted curve at half-maximal effect). The following applies: CHO-K1 GR-EFC translocation, beta-gal luminescence, 2 h. The method, boiled down:
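CHO-K1 cells expressing nuclear EA and GR-ED fragments of b-gal; compounds titrated up to 46 uM final, 2 h at 37 C. GR nuclear translocation read as complemented b-gal luminescence after 1 h RT detection.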

Experiment [7] is described as follows: qHTS Assay for Lipid Storage Modulators (AID 1519; calls by dose curve). To be noted: Drosophila S3 cells, BODIPY lipid droplet/cell ratio, laser cytometry, cells loaded with oleic acid; for activity change, negative = inhibition: at 57.5 µM (top of the series). The method, boiled down:
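Cells seeded at 5,000 per well were treated with compounds over a concentration series and loaded with oleic acid (400 uM, as added). Lipid droplet fluorescence (488 nm excitation, 500-530 nm channel) was read by laser-scanning cytometry and normalized to 20 uM Triacsin C.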
Background: In qHTS, concentration-response curves come from the screen itself.

The nature of experiment [8]: Primary qHTS for small molecule stabilizers of the endoplasmic reticulum resident proteome: Secreted ER Calcium Modulated Protein (SERCaMP) assay (AID 1508630; active = well fitted curve in the direction sought with a large enough effect; an effect the other way counts as inactive or inconclusive; also: % is scaled to controls: 0 for no effect and ±100 for the full control effect). The method in brief: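 The SH-SY5Y reporter protocol was run at 3 concentrations up to 38.3 uM (primary) or 11 concentrations (follow-up): 16 h compound, 100 nM thapsigargin for 4 h, then extracellular luciferase luminescence.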

Experiment [9] deals with Mitogen-activated protein kinase 10 (Mus musculus) (UniProt Q61831). Put plainly: JNK3 AlphaScreen Assay (AID 530). The method in brief:
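Activity was read by AlphaScreen after JNK3-containing HepG2 lysate (cytokine pre-activated) phosphorylated biotinylated GST-cJun with 10 uM ATP at room temperature. Phospho-Ser73 cJun antibody with Protein-A acceptor beads provided detection.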
For orientation: Alpha assays give light when donor and acceptor beads are brought close together.

In experiment [10] the target is 3',5'-cyclic-AMP phosphodiesterase 4B (Homo sapiens) (UniProt Q07343). Put plainly: qHTS Assay for Inhibitors of PDE-IV (AID 607; active = well fitted activation curve with a large enough effect in the main read-out, with a control signal flat, not every such curve was filed as active; also: % of control where 0% means no effect). The method, boiled down: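 Cell-based read-out of cAMP via a modified cyclic nucleotide-gated channel and membrane potential dye (535/590 nm) in HEK293 cells expressing PDE4 endogenously. Compounds tested up to 22.9 uM final; 100 uM RO 20-1724 reference.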
Chain of 3',5'-cyclic-AMP phosphodiesterase 4B (Homo sapiens) (Q07343 whole entry, looked up): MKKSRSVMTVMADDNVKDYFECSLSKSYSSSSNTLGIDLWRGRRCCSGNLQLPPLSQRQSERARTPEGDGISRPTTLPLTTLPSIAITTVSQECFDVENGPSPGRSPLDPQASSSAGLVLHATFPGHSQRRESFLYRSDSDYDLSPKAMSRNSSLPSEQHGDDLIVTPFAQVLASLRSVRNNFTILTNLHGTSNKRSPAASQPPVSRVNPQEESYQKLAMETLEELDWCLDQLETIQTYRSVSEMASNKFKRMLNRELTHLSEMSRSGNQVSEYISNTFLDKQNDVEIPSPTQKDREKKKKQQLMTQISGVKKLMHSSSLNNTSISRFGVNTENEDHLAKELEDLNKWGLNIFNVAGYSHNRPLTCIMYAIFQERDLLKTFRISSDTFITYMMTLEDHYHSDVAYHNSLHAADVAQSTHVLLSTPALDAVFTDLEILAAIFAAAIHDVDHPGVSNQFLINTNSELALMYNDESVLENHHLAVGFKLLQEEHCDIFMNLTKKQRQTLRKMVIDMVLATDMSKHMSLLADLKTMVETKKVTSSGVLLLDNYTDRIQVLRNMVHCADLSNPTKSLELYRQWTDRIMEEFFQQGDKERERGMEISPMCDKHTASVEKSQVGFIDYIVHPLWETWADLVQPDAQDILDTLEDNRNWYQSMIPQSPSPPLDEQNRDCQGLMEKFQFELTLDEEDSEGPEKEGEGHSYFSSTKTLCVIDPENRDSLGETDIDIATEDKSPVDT

Experiment [11] concerns the target Cytochrome P450 1A2 (Homo sapiens) (UniProt P05177). Nature of the experiment: p450-cyp1a2 (AID 410; calls by dose curve). The method in brief: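 Luminescent demethylation readout: Luciferin-ME (100uM, equal to Km) turned over by 20nM CYP1A2 for 60 min at room temperature after NADPH regeneration addition, following 10 min compound preincubation. Normalization used 57 uM furafylline as full inhibition.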

In experiment [12] the target is Cytochrome P450 2C9 (Homo sapiens) (UniProt P11712). Nature of the experiment: qHTS Assay for Inhibitors and Substrates of Cytochrome P450 2C9 (AID 883; active = well fitted curve in the direction sought with a large enough effect; an effect the other way counts as inactive or inconclusive; also: % is scaled to controls: 0 for no effect and ±100 for the full control effect; nearly all actives have a fitted effect of over 60% in size). The method, boiled down: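 Signal: luciferase luminescence reporting luciferin produced by CYP2C9. Conditions: 10nM enzyme, Luciferin-H 100uM at KM, 25mM KPO4, 37C, 60 min NADPH-driven reaction. Reference: 57uM sulphaphenazole as 100% inhibition.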
Chain of Cytochrome P450 2C9 (Homo sapiens) (P11712 whole entry, looked up): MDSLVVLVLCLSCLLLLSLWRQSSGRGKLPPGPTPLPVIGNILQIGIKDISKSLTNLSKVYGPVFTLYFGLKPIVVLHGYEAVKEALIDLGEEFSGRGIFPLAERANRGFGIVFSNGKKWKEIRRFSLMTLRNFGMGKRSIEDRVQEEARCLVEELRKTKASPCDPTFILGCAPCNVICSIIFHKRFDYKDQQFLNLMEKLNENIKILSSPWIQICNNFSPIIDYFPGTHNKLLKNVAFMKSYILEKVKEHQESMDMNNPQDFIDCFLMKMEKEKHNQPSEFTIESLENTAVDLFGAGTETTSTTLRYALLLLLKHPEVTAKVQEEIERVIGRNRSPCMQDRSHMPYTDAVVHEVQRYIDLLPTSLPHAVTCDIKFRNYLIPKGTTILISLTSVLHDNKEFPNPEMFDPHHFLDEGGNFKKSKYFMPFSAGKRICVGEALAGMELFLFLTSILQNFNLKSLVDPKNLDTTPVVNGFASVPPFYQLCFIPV

Experiment [13] has as its target Cytochrome P450 3A4 (Homo sapiens) (UniProt P08684). Nature of the experiment: qHTS Assay for Inhibitors and Substrates of Cytochrome P450 3A4 (AID 884; active = well fitted curve in the direction sought with a large enough effect; an effect the other way counts as inactive or inconclusive; also: % is scaled to controls: 0 for no effect and ±100 for the full control effect; nearly all actives have a fitted effect of over 50% in size). The method in brief: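 Luminescent readout of luciferin produced by CYP3A4 (20 nM) dealkylation of Luciferin-PPXE, 25 uM (its KM). NADPH-driven reaction ran 60 min at RT after 10 min compound preincubation; data scaled to 57 uM ketoconazole as 100% inhibition.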

The target of experiment [14] is Cytochrome P450 2D6 (Homo sapiens) (UniProt P10635). Put plainly: qHTS Assay for Inhibitors and Substrates of Cytochrome P450 2D6 (AID 891; active = well fitted curve in the direction sought with a large enough effect; an effect the other way counts as inactive or inconclusive;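 also: luciferin methyl ether substrate demethylated by CYP2D6 with NADPH regeneration; % is scaled to controls: 0 for no effect and ±100 for the full control effect; nearly all actives have a fitted effect of over 60% in size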). The method, boiled down: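 Luminescent read-out of luciferin formed by 5 nM human CYP2D6 demethylating 30 uM Luciferin-ME EGE (Km level) over 60 min at room temperature after NADPH regeneration addition. Data normalized to full inhibition by 1.43 uM quinidine.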
Chain of Cytochrome P450 2D6 (Homo sapiens) (P10635 whole entry, looked up): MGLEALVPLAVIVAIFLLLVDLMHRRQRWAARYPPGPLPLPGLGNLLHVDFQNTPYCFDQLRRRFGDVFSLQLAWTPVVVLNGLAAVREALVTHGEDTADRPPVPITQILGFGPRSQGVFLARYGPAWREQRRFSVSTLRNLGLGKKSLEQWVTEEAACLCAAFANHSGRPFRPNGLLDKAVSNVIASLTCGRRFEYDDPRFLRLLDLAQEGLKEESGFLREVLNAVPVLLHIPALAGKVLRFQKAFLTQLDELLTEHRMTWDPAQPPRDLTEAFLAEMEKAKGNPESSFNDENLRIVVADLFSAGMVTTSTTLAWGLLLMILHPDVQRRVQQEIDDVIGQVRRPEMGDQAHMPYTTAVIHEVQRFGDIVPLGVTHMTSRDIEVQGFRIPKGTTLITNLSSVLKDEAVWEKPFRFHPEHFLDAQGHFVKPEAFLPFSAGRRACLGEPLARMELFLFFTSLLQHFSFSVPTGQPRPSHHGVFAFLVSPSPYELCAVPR

Experiment [15] has as its target Cytochrome P450 3A4 (Homo sapiens) (UniProt P08684). Put plainly: qHTS Assay for Activators of Cytochrome P450 3A4 (AID 885; active = well fitted curve in the direction sought with a large enough effect; an effect the other way counts as inactive or inconclusive; also: nearly all actives have a fitted effect of over 65% in size). The method in brief: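 Luminescent readout of luciferin formed from 25 uM Luciferin-PPXE (KM level) by 20 nM CYP3A4 in 200 mM KPO4, with 60 min NADPH-driven reaction at room temperature after 10 min compound exposure. Ketoconazole (57 uM) defined 100% inhibition.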

Where [16] appears, read: measured here: cell count channel max response.
[17] abbreviates: measured here: lipid channel max response.

Chain of Lysosomal acid glucosylceramidase (Homo sapiens) (P04062 whole entry, looked up): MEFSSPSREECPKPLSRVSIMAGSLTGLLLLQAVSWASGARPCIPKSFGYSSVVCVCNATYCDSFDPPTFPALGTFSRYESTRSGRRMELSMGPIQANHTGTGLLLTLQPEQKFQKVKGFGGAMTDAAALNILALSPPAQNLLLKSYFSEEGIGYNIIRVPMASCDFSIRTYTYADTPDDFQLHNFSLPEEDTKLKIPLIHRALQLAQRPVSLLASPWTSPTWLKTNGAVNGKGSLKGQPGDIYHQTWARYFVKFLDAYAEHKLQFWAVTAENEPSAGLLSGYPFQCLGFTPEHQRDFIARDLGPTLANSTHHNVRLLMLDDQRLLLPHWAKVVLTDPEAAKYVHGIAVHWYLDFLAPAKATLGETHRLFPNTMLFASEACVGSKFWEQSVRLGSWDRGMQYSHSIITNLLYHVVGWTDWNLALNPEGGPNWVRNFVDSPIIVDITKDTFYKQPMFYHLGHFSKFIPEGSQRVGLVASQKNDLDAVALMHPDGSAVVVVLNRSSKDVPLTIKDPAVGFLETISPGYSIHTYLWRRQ
Chain of Glucocorticoid receptor (Homo sapiens) (P04150 whole entry, looked up, the tested form may be a part): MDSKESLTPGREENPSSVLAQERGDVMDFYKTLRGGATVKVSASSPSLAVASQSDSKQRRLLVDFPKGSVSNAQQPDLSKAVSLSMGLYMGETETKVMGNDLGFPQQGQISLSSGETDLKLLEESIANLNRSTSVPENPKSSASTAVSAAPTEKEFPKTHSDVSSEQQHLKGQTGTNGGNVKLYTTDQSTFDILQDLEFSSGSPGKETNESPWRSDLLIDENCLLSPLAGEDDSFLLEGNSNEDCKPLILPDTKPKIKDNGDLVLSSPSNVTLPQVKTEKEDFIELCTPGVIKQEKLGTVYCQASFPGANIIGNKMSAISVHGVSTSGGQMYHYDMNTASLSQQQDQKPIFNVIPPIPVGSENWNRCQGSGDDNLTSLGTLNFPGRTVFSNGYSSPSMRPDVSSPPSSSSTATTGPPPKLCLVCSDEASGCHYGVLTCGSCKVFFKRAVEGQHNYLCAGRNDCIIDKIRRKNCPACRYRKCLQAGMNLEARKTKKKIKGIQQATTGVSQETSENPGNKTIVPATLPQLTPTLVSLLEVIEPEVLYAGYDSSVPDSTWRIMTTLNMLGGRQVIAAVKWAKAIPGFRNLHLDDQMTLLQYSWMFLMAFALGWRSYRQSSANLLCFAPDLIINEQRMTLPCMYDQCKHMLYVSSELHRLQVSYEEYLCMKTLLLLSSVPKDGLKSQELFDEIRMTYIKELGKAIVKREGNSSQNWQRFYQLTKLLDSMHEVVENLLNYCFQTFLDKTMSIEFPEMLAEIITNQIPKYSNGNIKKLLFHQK
Chain of Cytochrome P450 1A2 (Homo sapiens) (P05177 whole entry, looked up): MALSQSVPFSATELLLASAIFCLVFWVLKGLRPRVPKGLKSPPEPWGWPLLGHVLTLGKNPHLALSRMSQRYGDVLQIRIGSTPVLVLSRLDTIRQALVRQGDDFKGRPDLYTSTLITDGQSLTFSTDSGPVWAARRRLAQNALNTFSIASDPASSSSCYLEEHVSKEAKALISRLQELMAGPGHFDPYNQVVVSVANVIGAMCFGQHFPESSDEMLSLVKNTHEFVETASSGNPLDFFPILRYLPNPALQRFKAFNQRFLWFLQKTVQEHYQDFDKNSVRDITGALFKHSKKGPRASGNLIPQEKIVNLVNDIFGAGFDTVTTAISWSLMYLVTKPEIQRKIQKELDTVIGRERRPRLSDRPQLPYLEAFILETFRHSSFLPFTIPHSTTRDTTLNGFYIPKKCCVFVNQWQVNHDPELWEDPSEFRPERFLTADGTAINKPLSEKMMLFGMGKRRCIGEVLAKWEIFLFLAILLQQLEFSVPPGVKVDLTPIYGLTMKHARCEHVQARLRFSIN
Chain of Cytochrome P450 3A4 (Homo sapiens) (P08684 whole entry, looked up): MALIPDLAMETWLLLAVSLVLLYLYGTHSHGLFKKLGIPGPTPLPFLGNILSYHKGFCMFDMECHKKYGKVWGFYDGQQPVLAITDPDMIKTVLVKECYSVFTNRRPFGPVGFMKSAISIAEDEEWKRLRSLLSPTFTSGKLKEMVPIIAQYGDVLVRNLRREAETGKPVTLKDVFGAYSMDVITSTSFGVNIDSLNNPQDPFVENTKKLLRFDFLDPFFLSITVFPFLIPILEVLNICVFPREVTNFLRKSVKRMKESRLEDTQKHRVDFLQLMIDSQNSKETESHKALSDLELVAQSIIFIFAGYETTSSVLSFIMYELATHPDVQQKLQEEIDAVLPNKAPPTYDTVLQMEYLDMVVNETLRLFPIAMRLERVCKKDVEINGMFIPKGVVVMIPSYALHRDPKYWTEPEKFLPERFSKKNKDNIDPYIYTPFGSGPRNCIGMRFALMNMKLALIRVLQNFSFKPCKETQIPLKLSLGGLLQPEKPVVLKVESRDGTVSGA

Consider `O=C(Oc1ccccc1)N1CCC2(CC1)CCN(C(c1ccccc1)c1ccccc1)CC2`, for which the results for the Potency in [1], in experiment [2] and in experiment [6] were > 20 µM (inactive), > 11.4 µM (inactive) and > 46 µM (inactive), respectively. Besides, the result in [3], in experiment [5] and in [8] was inactive. Moreover, the figures for the activity change, negative = inhibition in experiment [4] and in experiment [7] were -0.91% (inactive) and 4.05% (inactive), respectively. The max response is 5.73% in experiment [7] (setting [16]) and 13.3% in [7] (setting [17]).
For `O=C(c1cnccn1)N1CCC2(CC1)CN(Cc1ccncc1)C2`, the results for the Potency in experiment [1] and in experiment [2] were > 20 µM (inactive) and > 11.4 µM (inactive), respectively. Further, the molecule was called inactive in experiment [3], in experiment [5], in experiment [9] and in [8]. Besides, the activity change, negative = inhibition in experiment [4] was -23.5% (inactive); in experiment [7], 2.96% (inactive). Moreover, the Potency entry in experiment [10] is “inactive”. The values for the max response in experiment [7] (setting [16]) and in experiment [7] (setting [17]) were -1.92% and 3.49%, respectively.
With `CC(C)NC(=O)N1CC[C@@]2(CCCNC2)C1`, the results for the Potency in experiment [1], in experiment [2] and in experiment [6] were > 20 µM (inactive), > 11.4 µM (inactive) and > 46 µM (inactive), respectively. The result in experiment [3], in experiment [5] and in [8] was inactive. Also, the Potency entry in experiment [11], in [10], in experiment [12], in experiment [13] and in experiment [14] was “inactive” each time. Besides, in [7], the activity change, negative = inhibition was 0.953% (inactive). The max response in [7] (setting [16]) was 13.7%; in [7] (setting [17]), 18.1%.
Take `Cc1noc(C)c1C(=O)N1CCC2(CCCN(CC(C)C)C2)CC1`: the Potency in [1] is > 4 µM (inactive); in [2], > 11.4 µM (inactive); in experiment [6] it was > 46 µM (inactive). The result in experiment [3], in experiment [5], in experiment [9] and in [8] was inactive. In addition, the Potency entry in experiment [11] and in experiment [10] was “inactive” each time. Also, the activity change, negative = inhibition in [7] was 1.67% (inactive). Besides, the max response in [7] (setting [16]) is -5.22%; in [7] (setting [17]) it was -1.22%.
In the case of `O=C(O)c1ccc(NC(=O)N2C[C@H]3C[C@@H](C2)c2cccc(=O)n2C3)cc1`, the result in experiment [8] was inactive.
On the same count and under the same terms, the result for `CN1CCC2=C[C@@H](O)[C@@H]3OC(=O)c4cc5c(cc4C3C21)OCO5` (stereo not given in full) reads “inactive”.
As for `c1csc(CN2CC3(CCNCC3)C2)n1`, the Potency in experiment [1] was > 20 µM (inactive); in experiment [2], > 11.4 µM (inactive). Moreover, the result in experiment [3], in experiment [5], in experiment [9] and in experiment [8] was inactive. Moreover, the Potency entry in [11] and in [10] was “inactive” each time. Also, the activity change, negative = inhibition in experiment [4] was 5.76% (inactive); in [7], 9.28% (inactive). For the same molecule, the results for the max response in experiment [7] (setting [16]) and in experiment [7] (setting [17]) were 10.7% and 24.8%, respectively.
In the case of `CN1CC[C@@]2(CCCN(C(=O)c3ccncc3)C2)C1`, the Potency is > 20 µM (inactive) in experiment [1], > 11.4 µM (inactive) in experiment [2] and > 46 µM (inactive) in [6]. The outcome in experiment [3], in experiment [5], in [9] and in [8] was inactive. The Potency result in experiment [11], in [10] and in experiment [15] was “inactive” throughout. In addition, the activity change, negative = inhibition in experiment [7] is 0.0036% (inactive). Also, the max response stood at 5.11% in experiment [7] (setting [16]) and 8.97% in [7] (setting [17]).
With `O=C(Nc1ccccc1)N1CC[C@@]2(CCCNC2)C1`, the values for the Potency in experiment [1], in experiment [2] and in experiment [6] were > 20 µM (inactive), > 11.4 µM (inactive) and > 46 µM (inactive), respectively. The outcome in experiment [3], in [5] and in experiment [8] was inactive. Further, the values for the activity change, negative = inhibition in [4] and in experiment [7] were 19.4% (inactive) and -3.27% (inactive), respectively. In addition, the Potency result in experiment [10] is “inactive”. The max response stood at 4.57% in experiment [7] (setting [16]) and 3% in experiment [7] (setting [17]).
